# Test results from the supplement of paper PMC9254222.
# Over roughly 1,100 compounds, “Renilla luciferase signal (cell health) relative to plate median” has its median near 0.97; the highest 2% begin near 1.6. Many of the other results were omitted from the sample, so the highest values are more common in it than they were.
# Tested on: HEK293T (UBE3A T485A transfected, BAR Wnt reporter)
# Experiment: Renilla luciferase signal (cell health) relative to plate median (fold (linear ratio)); higher = higher Renilla signal
# Conditions: 24 h
# Outline: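 Using Fugene 6, HEK293T cells in white 384-well plates (4500 cells/well; DMEM, 10% FBS, 37°C, 5% CO2) were transfected with a BAR firefly luciferase Wnt reporter, TK-Renilla and an expression plasmid. After four hours, robots dosed the chemicals at 0.01–100 uM, and a Dual-Glo luciferase readout followed 24 h later. Per-plate median-centred firefly/Renilla ratios gave Wnt activity, while per-plate median-centred raw Renilla signals gave cell health. Four biological replicates were averaged.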
Structure (SMILES),Renilla luciferase signal (concentration: 0.1 uM),Renilla luciferase signal (concentration: 1 uM),Renilla luciferase signal (concentration: 10 uM),Renilla luciferase signal (concentration: 100 uM),Renilla luciferase signal (concentration: 0.01 uM)
"CC(c1ccc(O)cc1)(c1ccc(O)cc1)c1ccc(O)cc1 [4,4',4""-Ethane-1,1,1-triyltriphenol]",0.468,0.58,0.509,0.0116,
O=c1n(Cl)c(=O)n(Cl)c(=O)n1Cl [Symclosene],0.995,0.923,1.18,1.88,1.05
COC(=O)N(OC)c1ccccc1COc1ccn(-c2ccc(Cl)cc2)n1 [Pyraclostrobin],0.995,0.707,0.149,0.113,1.35
O=C(Nc1ccc2[nH]ccc2c1)c1cc2cc(F)ccc2n1Cc1cccc(F)c1,1.07,1.02,0.543,0.0428,
CC(C)(C)c1ccc(CSc2cnn(C(C)(C)C)c(=O)c2Cl)cc1 [Pyridaben],0.947,0.477,0.233,0.172,1.05
CN(C)NC(=O)CCC(=O)O [Daminozide],0.735,0.928,0.807,1.39,0.728
CCCCNC(=O)OCC#CI [3-Iodo-2-propynyl-N-butylcarbamate],0.986,0.947,0.822,0.0151,0.922
CCOP(=S)(OCC)Oc1ccc([N+](=O)[O-])cc1 [Parathion],1.13,1.04,1.11,1.36,1.03
CS(=O)(=O)NC(=O)c1cc(Oc2ccc(C(F)(F)F)cc2Cl)ccc1[N+](=O)[O-] [Fomesafen],0.998,1.11,1.03,1.19,
C[C@@H]1C[C@@H]([C@H](O)CC2CC(=O)NC(=O)C2)C(=O)[C@@H](C)C1 [Cycloheximide],0.674,0.0448,0.0298,0.0285,
"CC(C)(C)c1cc(C(C)(C)C)c(O)c(C(C)(C)C)c1 [2,4,6-Tris(tert-butyl)phenol]",0.951,1.04,1.18,1.73,
O=C(NC(=O)c1cc(F)c(F)cc1Cl)Nc1cc(F)ccc1N1CCC(C(=O)O)CC1,0.8,0.813,0.797,0.641,
Nc1ccc(/N=N/c2ccccc2)cc1 [4-Aminoazobenzene],0.476,0.565,0.351,0.181,
Cc1ccccc1N [2-Methylaniline],1.15,1.29,1.25,1.25,
c1cc2c3c(cccc3c1)CC2 [Acenaphthene],1.17,1.26,1.14,1.68,
CCCSP(=O)(OCC)Oc1ccc(Br)cc1Cl (stereo not drawn) [Profenofos],0.888,0.969,1,0.894,0.9
CCCN(CC)CC1COC2(CCC(C(C)(C)C)CC2)O1 (stereo not drawn) [Spiroxamine],1.34,1.13,1.06,0.0856,0.835
COc1cccc(C(=O)NN(C(=O)c2cc(C)cc(C)c2)C(C)(C)C)c1C [Methoxyfenozide],1.1,1.05,1.04,0.685,1.37
COc1cc2c(c(OC)c1OC)-c1ccc(OC)c(=O)cc1[C@@H](NC(C)=O)CC2 [Colchicine],0.0537,0.036,0.0452,0.0414,
CS(=O)(=O)c1cc(C(F)(F)F)ccc1C(=O)c1cnoc1C1CC1 [Isoxaflutole],0.74,0.954,0.778,2.79,0.938

Structure (SMILES),Renilla luciferase signal (concentration: 0.1 uM),Renilla luciferase signal (concentration: 1 uM),Renilla luciferase signal (concentration: 10 uM),Renilla luciferase signal (concentration: 100 uM),Renilla luciferase signal (concentration: 0.01 uM)
CCCCOCN(C(=O)CCl)c1c(CC)cccc1CC [Butachlor],0.813,0.902,0.865,0.895,0.877
COC(=O)c1ccccc1N [Methyl 2-aminobenzoate],1.09,1.07,1.11,1.51,
Oc1cccc2cccnc12 [8-Hydroxyquinoline],0.779,0.797,0.764,0.0228,
O=C1c2ccccc2C(=O)N1SC(Cl)(Cl)Cl [Folpet],1.03,1.08,1.17,0.0353,1.08
ClC(Cl)=C(c1ccc(Cl)cc1)c1ccc(Cl)cc1,0.978,1.09,1.13,1.33,
O=[N+]([O-])/N=C1\NCCN1Cc1ccc(Cl)nc1 [Imidacloprid],1.11,0.934,0.949,1.15,0.993
CC(C)(C)C(O)C(Oc1ccc(Cl)cc1)n1cncn1 (stereo not drawn) [Triadimenol],0.885,0.844,0.906,0.699,1.01
CC(C)[C@H](C(=O)O[C@H](C#N)c1cccc(Oc2ccccc2)c1)c1ccc(Cl)cc1 [Esfenvalerate],0.969,0.846,0.908,0.397,0.932
CCN(CC)c1nc(C)cc(OP(=S)(OC)OC)n1 [Pirimiphos-methyl],1.2,1,0.992,1.53,1.11
CSc1nc(NC(C)C)nc(NC(C)C)n1 [Prometryn],1.03,0.973,1.01,0.989,1.14
CCC(C)(CC)c1cc(NC(=O)c2c(OC)cccc2OC)on1 [Isoxaben],0.789,0.94,0.964,0.549,0.906
CCCCCCCCc1ccc(O)cc1 [4-Octylphenol],1.09,1.1,1.3,0.803,
"CC(O)CCO (stereo not drawn) [1,3-Butanediol]",1.06,1.08,1.16,1.47,
CCC(C)c1ccc(O)cc1 (stereo not drawn) [4-(Butan-2-yl)phenol],1.03,1.04,0.967,1.21,
C[C@]12CCC(=O)C[C@@H]1CC[C@@H]1[C@@H]2CC[C@]2(C)[C@@H](O)CC[C@@H]12 [5alpha-Dihydrotestosterone],0.867,0.848,1,2.06,
COP(N)(=O)SC (stereo not drawn) [Methamidophos],0.989,1.14,1.04,2.27,1.08
CCC(CC)Nc1c([N+](=O)[O-])cc(C)c(C)c1[N+](=O)[O-] [Pendimethalin],0.996,0.843,1.02,0.801,0.981
CCOP(=S)(Oc1cnc(C(C)(C)C)nc1)OC(C)C (stereo not drawn) [Tebupirimfos],1.22,1.16,1.08,1.4,1.07
O=C1CCCO1 [4-Butyrolactone],0.916,0.91,0.928,1.07,
CNC(=O)ON=CC(C)(C)SC [Aldicarb],0.924,0.97,0.918,1.72,1.1

Structure (SMILES),Renilla luciferase signal (concentration: 0.1 uM),Renilla luciferase signal (concentration: 1 uM),Renilla luciferase signal (concentration: 10 uM),Renilla luciferase signal (concentration: 100 uM),Renilla luciferase signal (concentration: 0.01 uM)
CN1C2CC(OC(=O)C(CO)c3ccccc3)CC1C1OC12 (stereo not drawn) [Scopolamine],0.722,0.931,0.834,1.62,0.78
"Clc1cccc(Cl)c1 [1,3-Dichlorobenzene]",0.976,1.06,1.08,1.26,
CC(Oc1cccc(Cl)c1)C(=O)O (stereo not drawn) [Cloprop],0.701,0.814,1.01,2.51,0.924
CN(C)C(=O)Nc1cccc(C(F)(F)F)c1 [Fluometuron],0.858,0.955,0.915,1.74,1.01
C=CC(=O)OCCCCCC(C)C [Isooctyl acrylate],0.895,0.841,0.931,1.07,
O=C1C2(Cl)C3(Cl)C4(Cl)C(Cl)(Cl)C5(Cl)C3(Cl)C1(Cl)C5(Cl)C24Cl (stereo not drawn) [Kepone],1.03,0.982,1,1.33,
CCOP(=O)(SC(C)CC)N1CCSC1=O (stereo not drawn) [Fosthiazate],1.07,1.19,1.21,1.7,1.08
CCOC(=O)C(O)(c1ccc(Cl)cc1)c1ccc(Cl)cc1 [Chlorobenzilate],0.927,0.837,0.929,1.26,
COC(=O)NC(=S)Nc1ccccc1NC(=S)NC(=O)OC [Thiophanate-methyl],0.913,1,1.01,0.274,1.37
CCCCOC(=O)[C@@H](C)Oc1ccc(Oc2ccc(C#N)cc2F)cc1 [Cyhalofop-butyl],1.04,0.889,1.03,0.226,1.03
Cc1ccccc1[N+](=O)[O-] [2-Nitrotoluene],1.24,1.08,1.14,1.33,
CNC(=O)ON=C(C)SC [Methomyl],0.951,1.1,1.04,1.25,0.945
Brc1ccc(Oc2ccccc2)cc1 [p-Bromodiphenyl ether],0.896,0.914,0.837,0.987,
CC(Oc1ccc(Cl)cc1Cl)C(=O)O (stereo not drawn) [Dichlorprop],0.959,0.959,1.04,1.6,0.843
COc1cc(C=O)cc2c1[C@H](COC(N)=O)[C@]1(OC(C)=O)ON2C[C@H]2[C@@H]1N2C(C)=O,0.566,0.0435,0.0233,0.0248,
O=[As][O-].[Na+] [Sodium arsenite],0.622,0.288,0.0446,0.0136,0.746
COc1cc(OC)nc(Sc2cccc(Cl)c2C(=O)[O-])n1.[Na+] [Pyrithiobac-sodium],1.16,0.967,1.07,1.69,1.11
CC12CC1(C)C(=O)N(c1cc(Cl)cc(Cl)c1)C2=O (stereo not drawn) [Procymidone],0.813,1.07,1.07,1.27,
"Clc1cc(Cl)c(Cl)cc1Cl [1,2,4,5-Tetrachlorobenzene]",0.579,0.572,0.454,0.504,
O=C(O)c1cc(Oc2ccc(C(F)(F)F)cc2Cl)ccc1[N+](=O)[O-] [Acifluorfen],1.25,0.942,1.02,1.67,1.17
